We go through twelve compounds from PubChem BioAssay (NCATS).

Records with an inconclusive call do not appear. A number with no mark means an inactive call. Active and inactive are the calls of the source. Calls come from the whole dose curve; as a rule, active = well fitted inhibition curve with a large enough effect; inconclusive = small, poorly fitted or top-dose-only effect; inactive = flat fitted curve, though single readings scatter.
% is set by controls: 0 for no effect and ±100 for the full control effect; potency is the fitted concentration of half-maximal effect.

In the assay the test system is HaCat. The assay is described as follows: Cytotoxic Profiling of Annotated Libraries Using Quantitative High-Throughput Screening (AID 1296008). Note: nearly all actives have a fitted effect of over 60% in size. The conditions noted are these: Five cell lines viability, CellTiter-Glo ATP luminescence, 48-72 h; max response: hits give low values. The method in brief:
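Compounds were pin-transferred onto cells and incubated 48 or 72 hr at 37 degree Celsius, 95% humidity. CellTiter-Glo was added, plates sat 10 min at room temperature, then ATP-coupled luminescence was imaged as the viability read-out.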
For the compound `C[C@@H]1O[C@@H](O[C@H]2CC[C@@]3(C)C(CC[C@]4(C)C3CC=C3[C@@H]5CC(C)(C)CC[C@]5(C(=O)O[C@@H]5O[C@H](CO)[C@@H](O)[C@H](O)[C@H]5O)CC[C@]34C)[C@]2(C)CO)[C@H](O)[C@H](O[C@@H]2O[C@H](CO)[C@@H](O)[C@H](O)[C@H]2O)[C@H]1O` (some centres not stated), the max response is -8.27%.

On to `Cc1ccc(C2(C(=O)N3CCC(n4nc(-c5ccccc5)oc4=O)CC3)CC2)cc1`, for which the max response is -7.48%. With `O=C(NCc1ccccc1-c1ccccc1C(=O)NCCc1ccccn1)OCc1ccccc1`, the max response is -7.21%. On the same count and under the same terms, then `OC1(CN2CCC(COc3noc4cccc(O[C@@H]5CCOC5)c34)CC2)CCOCC1`, with -23.1%; and `NS(=O)(=O)c1ccc(N2N=C(c3ccccc3)CC2c2ccccc2)cc1` (configuration not stated), with 4.65%; and `CCC[C@H](N[C@H]1CCc2cc(F)cc(F)c2C1)C(=O)Nc1cn(C(C)(C)CNCC(C)(C)C)cn1`, with -2.54%. On to `Cc1[nH]c2ccccc2c1CCNCc1ccc(/C=C/C(=O)NO)cc1`, for which the Potency was 0.184 µM (active). `CCCCc1ccc(NS(=O)(=O)c2ccc(F)cc2)cc1`: the max response was -1.98%. For the compound `C=C1CCC2[C@](C)(CCC[C@@]2(C)C=O)[C@H]1CC/C(C)=C/CO` (some centres not stated), the max response is 2.96%.

For `O=C(NCCCc1ccccc1)C1CCC(CNS(=O)(=O)c2cccc3nsnc23)CC1` (configuration not stated), the max response was -4.58%. The same measure, in the same setting: then `O=C(NCC1(N2CCN(c3ccccc3)CC2)CCOCC1)c1cccnc1Sc1ccccc1`, with -2.8%. Regarding `COCCNCc1ccc(-c2cc3nccc(Oc4ccc(NC(=O)C5(C(=O)Nc6ccc(F)cc6)CC5)cc4F)c3s2)nc1`, the Potency is 23.1 µM (active).
